This is an account of results in ChEMBL document CHEMBL3988442, “University of Dundee, Small-Polar-MMV Screening Library” (2021).

For some assays here: Entries with a potency or affinity are not part of this list.

Parameters in all cases: scale not given: direction of the effect not stated beside the values
Test [1] deals with Protein translocase subunit SecA (Escherichia coli (strain K12)) (UniProt P10408). Put plainly: Assay to Identify E. coli SecA ATPase Inhibitors. The format is functional. Conditions: 30 µM.
Protein translocase subunit SecA (Escherichia coli (strain K12)), sequence (P10408 whole entry): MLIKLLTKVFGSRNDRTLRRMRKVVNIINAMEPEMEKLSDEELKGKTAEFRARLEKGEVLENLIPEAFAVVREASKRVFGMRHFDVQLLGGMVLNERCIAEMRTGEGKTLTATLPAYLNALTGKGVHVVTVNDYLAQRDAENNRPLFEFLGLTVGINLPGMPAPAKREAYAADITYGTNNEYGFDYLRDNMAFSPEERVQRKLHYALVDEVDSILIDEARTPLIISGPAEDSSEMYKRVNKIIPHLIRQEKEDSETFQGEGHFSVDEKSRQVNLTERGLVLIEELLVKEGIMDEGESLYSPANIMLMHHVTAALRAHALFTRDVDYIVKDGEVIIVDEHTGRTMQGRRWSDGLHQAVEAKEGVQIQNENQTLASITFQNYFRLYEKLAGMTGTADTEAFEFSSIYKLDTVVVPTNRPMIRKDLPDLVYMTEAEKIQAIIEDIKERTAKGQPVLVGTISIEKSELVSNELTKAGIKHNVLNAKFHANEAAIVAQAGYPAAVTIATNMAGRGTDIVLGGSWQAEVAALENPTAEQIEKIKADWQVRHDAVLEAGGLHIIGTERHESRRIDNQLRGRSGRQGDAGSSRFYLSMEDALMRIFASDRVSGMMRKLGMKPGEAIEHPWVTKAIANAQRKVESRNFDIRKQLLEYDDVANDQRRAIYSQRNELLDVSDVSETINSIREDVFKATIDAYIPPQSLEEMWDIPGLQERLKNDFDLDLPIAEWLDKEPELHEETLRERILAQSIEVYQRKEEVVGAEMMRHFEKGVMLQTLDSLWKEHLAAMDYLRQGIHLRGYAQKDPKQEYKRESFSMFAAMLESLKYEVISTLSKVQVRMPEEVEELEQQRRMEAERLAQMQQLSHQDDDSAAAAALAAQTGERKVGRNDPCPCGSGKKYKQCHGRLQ
Test [2] deals with T1, Ubiquitin-activating enzyme e1, putative (Leishmania donovani (strain BPK282A1)) (UniProt E9BSI1).
T1 sequence (whole entry): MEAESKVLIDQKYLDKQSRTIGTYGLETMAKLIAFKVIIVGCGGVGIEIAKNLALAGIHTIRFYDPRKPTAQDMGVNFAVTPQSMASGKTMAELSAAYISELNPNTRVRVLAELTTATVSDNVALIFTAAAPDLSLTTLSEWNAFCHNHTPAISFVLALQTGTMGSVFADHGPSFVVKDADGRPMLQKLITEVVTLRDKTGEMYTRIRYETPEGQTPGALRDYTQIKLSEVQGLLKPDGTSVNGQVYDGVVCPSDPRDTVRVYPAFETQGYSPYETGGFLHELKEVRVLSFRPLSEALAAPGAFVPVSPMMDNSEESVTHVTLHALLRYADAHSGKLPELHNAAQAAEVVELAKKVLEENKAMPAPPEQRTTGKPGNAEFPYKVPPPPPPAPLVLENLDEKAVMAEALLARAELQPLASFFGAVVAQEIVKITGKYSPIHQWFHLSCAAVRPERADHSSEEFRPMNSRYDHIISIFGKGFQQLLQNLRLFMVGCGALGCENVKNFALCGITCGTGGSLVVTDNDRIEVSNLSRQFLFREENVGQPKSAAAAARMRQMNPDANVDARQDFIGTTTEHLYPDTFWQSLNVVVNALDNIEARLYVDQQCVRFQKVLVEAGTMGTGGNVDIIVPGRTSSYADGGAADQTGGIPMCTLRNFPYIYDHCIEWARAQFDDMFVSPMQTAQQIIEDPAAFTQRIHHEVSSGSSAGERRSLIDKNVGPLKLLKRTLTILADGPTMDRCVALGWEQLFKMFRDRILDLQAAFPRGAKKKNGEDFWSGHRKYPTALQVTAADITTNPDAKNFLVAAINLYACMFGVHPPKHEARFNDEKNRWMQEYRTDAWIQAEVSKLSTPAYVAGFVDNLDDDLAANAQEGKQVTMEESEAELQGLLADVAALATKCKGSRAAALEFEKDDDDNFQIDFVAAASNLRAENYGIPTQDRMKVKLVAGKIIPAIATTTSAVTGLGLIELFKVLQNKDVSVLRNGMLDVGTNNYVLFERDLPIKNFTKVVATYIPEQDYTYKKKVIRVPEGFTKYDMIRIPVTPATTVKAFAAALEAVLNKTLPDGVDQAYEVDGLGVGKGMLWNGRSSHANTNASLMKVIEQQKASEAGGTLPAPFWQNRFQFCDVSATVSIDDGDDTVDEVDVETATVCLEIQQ
Put plainly: Leishmania donovani Ubiquitin Activating Enzyme (LdE1). The format is functional. The note with it: 30 µM.

For test [3], the target named is AMP-activated protein kinase, AMPK (Homo sapiens) (UniProt P54646+O43741+P54619+Q9UGJ0+Q9Y478+Q13131+Q9UGI9). Put plainly: AMP-dependent Kinase enzyme assay. An in vitro enzyme assay that detects ADP turnover that is directly proportional to AMPK activity. This uses naive AMPK that is activated during the assay with MK-8722. The test is classed as functional. The note with it: 30 µM.

Test [4] has as its target Sialic acid-binding Ig-like lectin 9 (Homo sapiens) (UniProt Q9Y336). The test can be described thus: Hs-Siglec9 ALPHAscreen SOP 20170721. Conditions: 10 µM.
A further test has as its system Trypanosoma cruzi. The test can be described thus: Trypanosoma cruzi phosphomannomutase and mannose-1-phosphate guanylyltransferase assay. The format is functional. Conditions: 10 µM.
Test [5] has as its target T2, Arginase-2, mitochondrial (Homo sapiens) (UniProt P78540).
T2 sequence (whole entry): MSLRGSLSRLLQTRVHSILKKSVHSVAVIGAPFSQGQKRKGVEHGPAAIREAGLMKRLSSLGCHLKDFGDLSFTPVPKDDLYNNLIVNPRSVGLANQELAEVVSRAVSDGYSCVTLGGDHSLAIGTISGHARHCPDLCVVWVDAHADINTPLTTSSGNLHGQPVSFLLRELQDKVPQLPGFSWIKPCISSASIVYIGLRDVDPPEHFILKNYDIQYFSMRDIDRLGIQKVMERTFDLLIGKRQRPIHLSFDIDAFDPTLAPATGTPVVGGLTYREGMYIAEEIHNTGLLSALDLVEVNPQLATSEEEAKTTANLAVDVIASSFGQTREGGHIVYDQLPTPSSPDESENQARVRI
Put plainly: in vitro enzyme assay to detect the production of urea directly proportional to the activity of Arginase II. Also: in the data most compounds retested in dose-response had high values. The format is functional. Conditions: 33.3 µM.

Test [6] concerns the target T3, Proteasome subunit beta (Trypanosoma cruzi) (UniProt O96673).
T3 sequence (whole entry): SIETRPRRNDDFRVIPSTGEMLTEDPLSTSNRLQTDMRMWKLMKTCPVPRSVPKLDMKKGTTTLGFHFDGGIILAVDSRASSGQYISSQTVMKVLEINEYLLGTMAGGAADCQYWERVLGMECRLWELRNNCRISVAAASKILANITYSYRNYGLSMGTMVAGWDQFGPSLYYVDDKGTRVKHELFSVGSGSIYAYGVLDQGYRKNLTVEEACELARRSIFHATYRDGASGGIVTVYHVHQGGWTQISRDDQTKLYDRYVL
The test can be described thus: Trypanosoma cruzi proteasome chymotrypsin-like activity (TcProtChymo) assay. Also: in the data most compounds retested in dose-response had high values. The format is functional. The note with it: 9.37 µM.

Another test is filed under the species Homo sapiens. The test can be described thus: To identify inhibition of the IFN signalling (Jak-Stat) pathway via expression of an eGFP reporter gene under the control of an IFN-stimulated response element (ISRE) containing MxA promoter. The test is classed as functional. Conditions: 30 µM.
Test [7] deals with T4, Tyrosyl-tRNA synthetase, putative (Trypanosoma cruzi (strain CL Brener)) (UniProt Q4DSP6).
T4 sequence (whole entry): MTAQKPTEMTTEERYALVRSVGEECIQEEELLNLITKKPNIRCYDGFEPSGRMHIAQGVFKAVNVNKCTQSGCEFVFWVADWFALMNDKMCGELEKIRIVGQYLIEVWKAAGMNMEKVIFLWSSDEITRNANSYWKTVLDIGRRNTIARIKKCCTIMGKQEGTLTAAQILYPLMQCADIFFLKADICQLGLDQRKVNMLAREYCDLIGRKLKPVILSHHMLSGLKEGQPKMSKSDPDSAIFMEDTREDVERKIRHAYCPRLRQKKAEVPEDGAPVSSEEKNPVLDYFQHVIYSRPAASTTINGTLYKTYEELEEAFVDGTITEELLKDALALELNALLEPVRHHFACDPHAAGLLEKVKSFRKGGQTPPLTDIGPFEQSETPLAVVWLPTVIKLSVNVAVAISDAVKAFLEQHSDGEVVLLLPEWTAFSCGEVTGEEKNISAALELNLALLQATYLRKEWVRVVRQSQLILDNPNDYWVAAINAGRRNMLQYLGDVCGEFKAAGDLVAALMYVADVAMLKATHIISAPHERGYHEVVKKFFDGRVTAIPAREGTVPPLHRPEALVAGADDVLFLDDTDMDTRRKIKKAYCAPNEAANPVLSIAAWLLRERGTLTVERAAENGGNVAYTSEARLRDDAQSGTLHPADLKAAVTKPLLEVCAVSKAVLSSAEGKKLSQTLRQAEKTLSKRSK
The test can be described thus: Trypanosoma cruzi tyrosyl tRNA synthetase (TcYRS) _High Tyrosine SOP. Also: in the data most compounds retested in dose-response had high values. The format is functional. Conditions: 30 µM.

Test [8] addresses T4, Tyrosyl-tRNA synthetase, putative (Trypanosoma cruzi (strain CL Brener)). Put plainly: Trypanosoma cruzi tyrosyl tRNA synthetase (TcYRS) SOP. The format is functional. The note with it: 30 µM.
Test [9] addresses Chromo domain-containing protein 1 (Saccharomyces cerevisiae (strain ATCC 204508 / S288c) (Baker's yeast)) (UniProt P32657). The test can be described thus: ScCHD-1 Enzyme Inhibition Assay. Also: in the data most compounds retested in dose-response had high values. The note with it: 30 µM. The test is classed as functional.

Chromo domain-containing protein 1 (Saccharomyces cerevisiae (strain ATCC 204508 / S288c) (Baker's yeast)), sequence (P32657 whole entry, the tested form may be a part): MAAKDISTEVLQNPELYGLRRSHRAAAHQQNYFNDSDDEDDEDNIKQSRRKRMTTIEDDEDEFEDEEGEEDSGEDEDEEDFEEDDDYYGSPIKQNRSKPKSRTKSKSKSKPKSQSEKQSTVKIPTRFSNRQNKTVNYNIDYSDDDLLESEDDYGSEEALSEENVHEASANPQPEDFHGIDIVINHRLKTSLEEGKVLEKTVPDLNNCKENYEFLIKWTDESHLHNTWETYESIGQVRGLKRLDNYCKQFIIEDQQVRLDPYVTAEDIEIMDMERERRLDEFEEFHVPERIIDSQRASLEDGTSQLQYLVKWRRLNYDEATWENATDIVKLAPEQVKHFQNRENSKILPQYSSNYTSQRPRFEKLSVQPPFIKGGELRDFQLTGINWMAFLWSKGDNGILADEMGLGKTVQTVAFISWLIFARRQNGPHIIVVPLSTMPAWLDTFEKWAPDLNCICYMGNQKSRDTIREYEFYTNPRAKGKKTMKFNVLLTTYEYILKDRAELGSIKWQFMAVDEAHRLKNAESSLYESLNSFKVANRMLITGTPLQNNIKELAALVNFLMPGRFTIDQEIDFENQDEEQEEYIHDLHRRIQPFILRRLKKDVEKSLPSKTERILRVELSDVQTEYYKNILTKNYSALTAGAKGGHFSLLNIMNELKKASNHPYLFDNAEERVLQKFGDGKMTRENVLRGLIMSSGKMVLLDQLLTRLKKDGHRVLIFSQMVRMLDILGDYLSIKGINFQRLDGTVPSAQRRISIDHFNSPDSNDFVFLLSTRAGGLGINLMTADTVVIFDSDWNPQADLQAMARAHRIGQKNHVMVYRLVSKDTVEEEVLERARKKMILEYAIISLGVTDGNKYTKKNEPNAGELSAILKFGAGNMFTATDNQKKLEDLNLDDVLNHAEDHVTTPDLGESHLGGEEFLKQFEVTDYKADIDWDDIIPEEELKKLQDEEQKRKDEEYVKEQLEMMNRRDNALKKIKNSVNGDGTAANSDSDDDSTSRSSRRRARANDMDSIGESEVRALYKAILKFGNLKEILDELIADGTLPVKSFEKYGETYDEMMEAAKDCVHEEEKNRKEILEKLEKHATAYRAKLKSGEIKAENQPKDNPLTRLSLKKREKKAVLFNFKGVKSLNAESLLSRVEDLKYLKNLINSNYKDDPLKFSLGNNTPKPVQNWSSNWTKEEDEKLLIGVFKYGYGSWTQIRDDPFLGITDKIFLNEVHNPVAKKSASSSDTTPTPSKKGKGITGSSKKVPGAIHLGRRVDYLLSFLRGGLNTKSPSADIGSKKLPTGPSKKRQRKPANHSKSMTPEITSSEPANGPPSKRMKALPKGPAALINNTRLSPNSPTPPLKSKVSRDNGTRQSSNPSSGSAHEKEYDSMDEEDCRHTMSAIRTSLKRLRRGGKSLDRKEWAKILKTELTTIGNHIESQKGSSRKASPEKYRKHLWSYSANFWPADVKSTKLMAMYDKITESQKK
Sialic acid-binding Ig-like lectin 9 (Homo sapiens), sequence (Q9Y336 whole entry): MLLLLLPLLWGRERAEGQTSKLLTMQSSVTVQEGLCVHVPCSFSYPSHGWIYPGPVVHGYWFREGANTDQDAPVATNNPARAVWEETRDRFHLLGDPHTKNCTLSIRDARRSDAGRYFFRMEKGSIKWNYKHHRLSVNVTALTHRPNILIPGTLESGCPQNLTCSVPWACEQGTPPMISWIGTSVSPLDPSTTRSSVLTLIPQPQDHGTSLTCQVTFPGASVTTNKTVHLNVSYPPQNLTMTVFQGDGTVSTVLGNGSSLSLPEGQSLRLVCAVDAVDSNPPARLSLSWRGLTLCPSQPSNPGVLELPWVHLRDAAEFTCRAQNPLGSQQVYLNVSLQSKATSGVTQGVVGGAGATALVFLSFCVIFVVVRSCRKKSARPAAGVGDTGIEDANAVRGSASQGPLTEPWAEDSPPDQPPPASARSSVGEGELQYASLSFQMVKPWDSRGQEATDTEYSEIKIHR

Turning to `O=C1[C@H]2CC[C@H](CN(C3CSCCSC3)C2)N1Cc1cscn1`, the Percent Effect in test [1] is -0.514%; in test [2] it was 2.74%; in [3], 6.23%; in test [4] it was 4.75%; in the test with Trypanosoma cruzi, -8.53%; in test [5], -1.2%. In addition, the Percent Effect in test [6] worked out at 18.4%; in the test listed under Homo sapiens, 8.4%; in test [7], 8.33%; in test [8], 16.1%; in test [9], 1.67%.
As to `NC(=O)CSCCC(=O)N1CCCC1c1ccsc1` (stereo not given), the Percent Effect in [1] is -2.98%; in test [2] it was 1.39%; in test [3] it was -4.14%; in test [4], 8.9%; in the test with Trypanosoma cruzi it was 4.76%; in test [5], 19%. The Percent Effect was 4.74% in test [6]; 13.9% in the test filed under Homo sapiens; 3.16% in test [7]; 7.69% in [8]; -1.44% in [9].
Turning to `CN(Cc1ccco1)C[C@H]1OC[C@@H]2CCN(Cc3nccs3)C[C@@H]21`, the Percent Effect in [1] is -6.74%; in test [2] it was 16%; in test [3], -3.04%; in test [4] it was -3.48%; with Trypanosoma cruzi, 5.41%; in test [5] it was -45%. For the same compound, the Percent Effect in test [6] is 16.1%; in the test filed under Homo sapiens, 7.21%; in test [7] it was 2.08%; in [8], 10%; in test [9], -6.67%.
As to `CCOc1cc(C(=O)N2CCCC(c3cc(C(N)=O)[nH]n3)C2)ccn1` (stereo not given), the Percent Effect was -4.21% in test [1]; 10.5% in test [2]; 5.83% in test [3]; -2.38% in test [4]; 7.94% with Trypanosoma cruzi; 0% in [5]. The Percent Effect in test [6] is 5.5%; in the test filed under Homo sapiens it was -0.364%; in [7], 3.45%; in test [8], 16.1%; in test [9], -0.329%.
Regarding `Cc1nn(C)c(N2CCOCC2)c1CNC(C)c1cccnc1` (stereo not given), the Percent Effect in test [1] is -3.55%; in test [2], 6.94%; in [3], -10.5%; in test [4], 21.7%; with Trypanosoma cruzi, 2.62%; in [5] it was 7.95%. Besides, the Percent Effect in test [6] is 11.4%; in the test listed under Homo sapiens it was -22.8%; in test [7], 3.16%; in test [8], 10.3%; in test [9], -6.39%.
Consider `CC(CNC(=O)c1ccccc1Oc1cccnc1)N(C)C` (stereo not given), for which the Percent Effect in test [1] is -2.21%; in test [2], 10.8%; in [3] it was -2.99%; in [4] it was 12.9%; in the test on Trypanosoma cruzi, 5.41%; in test [5], -0.476%. Moreover, the Percent Effect in test [6] is 5.69%; in the test listed under Homo sapiens, -6.47%; in test [7], 3.7%; in test [8], 9.76%; in test [9], -1.53%.
Regarding `COCCN1C[C@@H]2CN(Cc3ccsc3)CCC[C@]2(C(=O)O)C1`, the Percent Effect in test [1] is 0.995%; in test [2] it was 10.4%; in test [3], 4.76%; in [4], -2.5%; in the test with Trypanosoma cruzi, -5.23%; in test [5] it was 11%. Moreover, the Percent Effect in test [6] is 16.5%; in the test listed under Homo sapiens, 13.1%; in test [7], 4.23%; in test [8], 14.1%; in test [9], -4.97%.
As to `Cc1cc(CN(C)C2CCCN(c3cccnn3)C2)on1` (stereo not given), the Percent Effect in test [1] was -4.98%; in test [2] it was -2.67%; in test [3], -10.6%; in test [4], -0.639%; with Trypanosoma cruzi, 4.19%; in [5], 1.56%. Also, the Percent Effect was 16.2% in test [6]; -1.53% in the test filed under Homo sapiens; 11.5% in [7]; 13.6% in test [8]; -1.67% in test [9].
With `Cc1ccc(N2CCCC(NCc3ccc(C)o3)C2)nn1` (stereo not given), the Percent Effect was -0.735% in [1]; 6.33% in test [2]; 1.51% in [3]; -2.46% in test [4]; 4% in the test on Trypanosoma cruzi; -1.5% in test [5]. Also, the Percent Effect in test [6] was 28.8%; in the test listed under Homo sapiens it was -8.15%; in test [7], 5.21%; in test [8], 10.1%; in [9], -15.2%.
As for `CC(Oc1ccccc1C(F)(F)F)C(=O)NCCC(=O)N(C)C` (stereo not given), the Percent Effect in [1] is -4.14%; in test [2], 8.11%; in test [3], -2.52%; in [4], 6.01%; in the test with Trypanosoma cruzi it was 2.93%; in test [5] it was 26.2%. Further, the Percent Effect in [6] was 3.47%; in the test filed under Homo sapiens, -11.3%; in test [7], 4.95%; in test [8], 13.4%; in test [9], -4%.
